From PubChem
The list is not random: actives were taken first. Their share in the collection is about 1.5%.
eLon inh – inhibitors of E. coli Lon protease, primary screen, biochemical, fluorescence polarization; AID 602123, 2011; inhibition, % at 7.94 µM; purified E. coli Lon protease; 360,000 tested, 0.42% active; in the data active means inhibition above about 13%, passing the limit was not always enough;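 further: 0% = enzyme with probe and DMSO and 100% = no enzyme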
Keap1 Nrf2 FP – Keap1-Nrf2 protein-protein interaction inhibitors, primary screen, biochemical, fluorescence polarization, single point | Kelch-like ECH-associated protein 1 (Homo sapiens), Q14145 | Keap1 Kelch-Nrf2 peptide fluorescence polarization, 1536-well | inhibition, % at 9.4 µM | 340,000 tested, 0.15% active | AID 504523, 2011; in the data active means inhibition above about 12%;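 further: human Keap1 Kelch domain with fluorescein labeled Nrf2 9mer peptide probe; 0% = neutral control wells and 100% = peptide positive control; higher means more block of Keap1 binding to Nrf2 peptide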
C-LANA FP – inhibitors of KSHV C-LANA binding to DNA, primary screen, biochemical, fluorescence polarization, FAM-LBS DNA, MBP-C-LANA, single point; Kaposi's sarcoma herpesvirus LANA C-terminal domain (residues 932-1162) DNA binding; inhibition, % at 9 µM; 340,000 tested, 0.078% active; AID 504423, 2011;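 active means highest replicate inhibition at or above 60% at 9 µM, even if other replicates fall short; inactive means all replicates below 60% inhibition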;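 further: 0% = neutral control wells and 100% = 4 µM acridine orange control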
EBV gp42 block – Epstein-Barr virus gp42 inhibitors, primary screen, biochemical, uHTS, fluorescence polarization | 220,000 tested, 0.42% active | inhibition, % (tested at 21.74 µM) | Fluorescence polarization binding assay, mP read-out | Glycoprotein 42 (Epstein-Barr virus (strain AG876)), Q1HVG2 | AID 1085, 2008; in the data active means inhibition above about 50%
LANA-H2B inh – blockers of LANA interaction with H2A/H2B – biochemical, FP readout, HTS, primary screen; Protein LANA1 (Human herpesvirus 8 type P (isolate GK18)), Q9QR71; cell-free LANA-H2A/H2B peptide, fluorescence polarization; inhibition, % (test concentration not listed); 320,000 tested, 0.6% active; in the data active means inhibition mostly above about 10%, no sharp cut-off; inactive means mostly below about 6.7%
Target sequence (Q9QR71 whole entry, looked up): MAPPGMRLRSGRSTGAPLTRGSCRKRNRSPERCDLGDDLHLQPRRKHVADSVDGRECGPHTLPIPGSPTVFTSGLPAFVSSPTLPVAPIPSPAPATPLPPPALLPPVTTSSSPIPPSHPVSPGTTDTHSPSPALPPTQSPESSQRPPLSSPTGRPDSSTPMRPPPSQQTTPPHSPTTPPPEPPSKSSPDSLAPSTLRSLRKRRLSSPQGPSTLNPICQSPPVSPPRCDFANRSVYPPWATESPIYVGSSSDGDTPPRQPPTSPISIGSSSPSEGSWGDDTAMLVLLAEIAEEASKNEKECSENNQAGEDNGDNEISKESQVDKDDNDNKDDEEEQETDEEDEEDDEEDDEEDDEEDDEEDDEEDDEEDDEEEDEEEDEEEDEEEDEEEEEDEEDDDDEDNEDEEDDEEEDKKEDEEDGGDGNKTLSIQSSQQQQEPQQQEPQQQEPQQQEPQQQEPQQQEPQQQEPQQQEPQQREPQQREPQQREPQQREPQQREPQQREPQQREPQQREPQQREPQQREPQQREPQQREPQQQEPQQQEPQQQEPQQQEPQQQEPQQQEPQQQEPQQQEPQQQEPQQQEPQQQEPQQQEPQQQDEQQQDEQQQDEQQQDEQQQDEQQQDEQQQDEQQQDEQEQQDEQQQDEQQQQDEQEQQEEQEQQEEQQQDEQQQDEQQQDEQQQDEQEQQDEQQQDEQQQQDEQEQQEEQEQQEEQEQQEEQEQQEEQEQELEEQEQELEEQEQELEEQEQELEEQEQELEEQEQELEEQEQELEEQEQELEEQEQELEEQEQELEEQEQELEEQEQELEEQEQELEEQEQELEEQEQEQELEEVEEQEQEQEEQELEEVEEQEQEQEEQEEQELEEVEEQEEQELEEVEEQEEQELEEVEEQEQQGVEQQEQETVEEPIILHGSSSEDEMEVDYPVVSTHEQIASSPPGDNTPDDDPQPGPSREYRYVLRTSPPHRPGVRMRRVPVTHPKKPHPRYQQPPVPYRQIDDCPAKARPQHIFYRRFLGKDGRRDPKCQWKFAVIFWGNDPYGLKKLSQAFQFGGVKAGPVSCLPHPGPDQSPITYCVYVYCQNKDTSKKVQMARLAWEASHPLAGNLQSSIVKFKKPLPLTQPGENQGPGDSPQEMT
GLD-1 RNA inh – GLD-1/TGE RNA complex disruptors, primary screen, biochemical, fluorescence polarization. purified GLD-1 + fluorescein TGE RNA. inhibition, % at 5.96 µM. 320,000 tested, 0.44% active. Female germline-specific tumor suppressor gld-1 (Caenorhabditis elegans), Q17339;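 active means percent inhibition above a per-plate cutoff, the plate mean of test compounds plus 3 SD, cut at about 30% in these data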;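 further: 0% = DMSO wells with GLD-1 and probe and 100% = wells lacking GLD-1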
* = called active by the depositor.

O=C(/C=C/c1ccccc1)Nc1ncn[nH]1 was read as eLon inh -8, Keap1 Nrf2 FP -6, C-LANA FP -3, EBV gp42 block -10, LANA-H2B inh 14* and GLD-1 RNA inh 4.
Screening C[C@H](NC(=O)Cc1cccc2ccccc12)C(=O)NCc1ccccc1 returned eLon inh 3, Keap1 Nrf2 FP -3, C-LANA FP -1, EBV gp42 block -19, LANA-H2B inh 16* and GLD-1 RNA inh -1.
For CCOC(=O)c1ccccc1NC(=O)N1CCn2c(C)ccc2C1CC (stereo unspecified) the results were eLon inh 4, Keap1 Nrf2 FP 5, C-LANA FP 13, EBV gp42 block -14, LANA-H2B inh -9 and GLD-1 RNA inh 33*.
Screening COc1ccc(C2C=C(c3ccc(C)cc3)Nc3ncnn32)cc1 (stereo unspecified) returned eLon inh 0, Keap1 Nrf2 FP 0, C-LANA FP 3 and EBV gp42 block 38.
Cc1ccc2[nH]c(C(=O)N3CCN(C=O)CC3)cc2c1 was read as eLon inh -8, Keap1 Nrf2 FP -1, C-LANA FP 2, LANA-H2B inh 13 and GLD-1 RNA inh 0.
`Cc1nc2nc[nH]n2c(=O)c1CCOC(=O)c1ccccc1F` gave eLon inh 0, Keap1 Nrf2 FP 2, C-LANA FP -1, EBV gp42 block 4, LANA-H2B inh 10* and GLD-1 RNA inh -1.
`CCCn1c(O)c(N=Nc2ccc3ccccc3n2)c2ccccc21` gave eLon inh -10, Keap1 Nrf2 FP -2, C-LANA FP 2, EBV gp42 block 63* and GLD-1 RNA inh 2.
For CCOc1ccc(C(CN2CCOCC2)C(C)=O)cc1OC (stereo unspecified) the results were eLon inh 6.
CCOC(=O)C(=O)Cc1cccnn1 was read as eLon inh 10, Keap1 Nrf2 FP 2 and C-LANA FP 72*.
`CCN(CC(=O)Nc1ccc2c(c1)OCCO2)C(=O)C1CCCCC1` gave eLon inh 1, Keap1 Nrf2 FP -3, C-LANA FP -1, EBV gp42 block 11, LANA-H2B inh -4 and GLD-1 RNA inh 9.
For COC(=O)c1ccc(NC(=O)COc2ccc([N+](=O)[O-])cc2)cc1 the results were eLon inh 4, Keap1 Nrf2 FP -5, C-LANA FP -1, EBV gp42 block -18, LANA-H2B inh 20* and GLD-1 RNA inh 4.
Screening CCOc1ccc(C(=O)CSc2nnc3ccccn23)cc1 returned eLon inh -1, Keap1 Nrf2 FP -6, C-LANA FP 1, EBV gp42 block -2, LANA-H2B inh -1 and GLD-1 RNA inh 7.
`CN(C)c1ccc(C(C#N)c2ccccc2)nn1` (stereo unspecified) gave eLon inh -8, Keap1 Nrf2 FP -2, C-LANA FP 0, EBV gp42 block -4, LANA-H2B inh 3 and GLD-1 RNA inh 5.
`Cc1ccc(S(=O)(=O)Nc2nc3ccccc3nc2Nc2cccc(S(=O)(=O)N3CCCC3)c2)cc1` gave eLon inh 1, Keap1 Nrf2 FP 5, C-LANA FP 0, EBV gp42 block 56*, LANA-H2B inh 9 and GLD-1 RNA inh 14.
For COc1ccc(C(Cl)=C(c2ccc(OC)cc2)c2ccc(OC)cc2)cc1 the results were eLon inh 4, Keap1 Nrf2 FP -2, C-LANA FP 1, EBV gp42 block -10, LANA-H2B inh 39* and GLD-1 RNA inh 2.
`CCc1ccc(N2CC(C(=O)NC3CCCCC3C)CC2=O)cc1` (stereo unspecified) gave eLon inh -11, Keap1 Nrf2 FP -2, C-LANA FP -1, LANA-H2B inh -8 and GLD-1 RNA inh 0.
